High-throughput results from PubChem BioAssay.
Rows were chosen to be rich in hits. Some 3.2% of all compounds tested hit in one or more screens of this group.
ALOX15B inhib = qHTS Assay for Inhibitors of 15-hLO-2 (15-human lipoxygenase 2). 110,000 tested, 0.56% active. purified 15hLO-2, xylenol orange hydroperoxide absorbance. Potency, µM (doses to about 57.1 µM), for inactives: top-dose activity change, negative = inhibition, usual class: inhibitors. Polyunsaturated fatty acid lipoxygenase ALOX15B (Homo sapiens), O15296; further: on the % scale 0 is the no-effect control and ±100 the full control effect; nearly all actives have a fitted effect of over 60% in size
Target sequence (O15296 whole entry, looked up): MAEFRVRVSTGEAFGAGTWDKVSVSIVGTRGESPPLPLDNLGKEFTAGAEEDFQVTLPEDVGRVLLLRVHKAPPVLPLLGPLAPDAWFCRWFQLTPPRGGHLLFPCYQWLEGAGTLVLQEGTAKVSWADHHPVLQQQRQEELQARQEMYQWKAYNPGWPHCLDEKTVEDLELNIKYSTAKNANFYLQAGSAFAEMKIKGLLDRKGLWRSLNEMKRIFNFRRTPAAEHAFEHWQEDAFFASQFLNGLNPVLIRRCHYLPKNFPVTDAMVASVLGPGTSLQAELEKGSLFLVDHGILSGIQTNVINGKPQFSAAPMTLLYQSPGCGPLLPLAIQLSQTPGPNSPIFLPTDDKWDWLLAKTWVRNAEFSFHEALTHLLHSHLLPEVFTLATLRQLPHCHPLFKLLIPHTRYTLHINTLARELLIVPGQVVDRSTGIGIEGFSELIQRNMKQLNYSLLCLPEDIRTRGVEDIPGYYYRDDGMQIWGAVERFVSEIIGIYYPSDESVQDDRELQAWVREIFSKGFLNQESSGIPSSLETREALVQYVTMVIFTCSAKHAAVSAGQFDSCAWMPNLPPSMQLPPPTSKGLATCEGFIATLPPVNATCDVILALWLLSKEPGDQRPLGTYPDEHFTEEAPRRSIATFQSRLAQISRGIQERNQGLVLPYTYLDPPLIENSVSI
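Purified human 15hLO-2 (50 nM) preincubated 15 min with compound, then 45 uM arachidonic acid for 90 min at RT in 25 mM Hepes pH 7.5, 0.01% Triton X-100. Hydroperoxide detected by Fe-xylenol orange; 573/405 nm absorbance ratio.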
ERK AVP inh = qHTS Assay for Inhibitors of the ERK Signaling Pathway using a Homogeneous Screening Assay. 72,000 tested, 0.99% active. Potency, µM (top dose mostly 57.5 µM), for the others: at the top dose activity, negative = inhibition, most hits filed as inhibitors. HEK293-V1b, vasopressin-stimulated pERK AlphaScreen; further: on the % scale 0 is the no-effect control and ±100 the full control effect; nearly all actives have a fitted effect of over 55% in size
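V1b-HEK293 cells; cpd 30 min 37C; 25 nM vasopressin 5 min; lyse 10 min; AlphaScreen beads 5 hr RT. Normalized to DMSO basal and 25 nM vasopressin; AC50 by Hill fit.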
ALOX15 inhib = qHTS Assay for Inhibitors of 15-hLO (15-human lipoxygenase). purified 15hLO-1, xylenol orange hydroperoxide absorbance. Potency, µM (top dose mostly 57.1 µM), for the others: top-dose activity change, negative = inhibition, usual class: inhibitors. 74,000 tested, 1.4% active; further: on the % scale 0 is the no-effect control and ±100 the full control effect; nearly all actives have a fitted effect of over 55% in size
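Inhibition is scored from a chromogenic endpoint. After 15 min enzyme-compound contact, arachidonic acid (50 uM final) reacts 6 min with 40 nM 15hLO-1 at room temperature, then Fe-XO reagent is added for 30 min and absorbance ratio recorded.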
CRE-bla Fsk = Cell signaling CRE-BLA (Fsk stim). 71,000 tested, 2.5% active. Potency, µM (series often up to 38.2 µM), inactives show at the top dose activity change, negative = inhibition, usual class: activators. CHO CRE-bla reporter (cAMP response element driving beta-lactamase), forskolin EC10, beta-lactamase ratio; active means well fitted activation curve with a large enough effect in the signal ratio, with a control signal flat, not every such curve was filed as active; inconclusive means small, poorly fitted or top-dose-only effect, or effect the other way, or a change in a side signal; the % refers to the signal ratio; further: % of control where 0% means no effect
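Reporter-gene assay: CHO cells with beta-lactamase behind cAMP responsive elements, co-treated with compound and EC10 NKH 477 for 3 hours at 37 degrees Celsius. Activity came from the 460/530 nm CCF4 emission ratio.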
* marks the source's active call; other numbers are inactive results; ? = inconclusive; . = no result given; [ ] = dose if it differs, or a comment. Unless noted, the call rests on the fitted dose curve; in most records, active means well fitted inhibition curve with a large enough effect; inconclusive means small, poorly fitted or top-dose-only effect; inactive means no such curve, though single readings can be large or run the other way. Potency means the concentration at half of the fitted maximal effect.

SMILES | ALOX15B inhib | ERK AVP inh | ALOX15 inhib | CRE-bla Fsk
CCCC(=O)Nc1cc(-c2nn(C)c(=O)c3ccccc23)ccc1OC | 2% | -9% | 5% | 13µM*
CN(Cc1ccccc1)c1nc2c(c(=O)n(C)c(=O)n2C)n1CCCc1ccccc1 | -8% | 20µM* | -28% | -14%
CS(=O)(=O)N1CCN(C(=O)c2csc3ccccc23)CC1 | -2% | 7% | 2% | 10µM*
CCOC(=O)C(Sc1nnc2c3ccccc3n(CC)c2n1)C(=O)OCC | -20% | -4% | -24% | ?
COc1ccc(NC(=O)c2ccc(-c3ccc(-c4noc(C)n4)cc3C)cc2)cc1OCCN(C)C | 25% | ? | ? | 0%
COc1ccc(C2=NOC(C(=O)NC3CCCCC3)C2)cc1OC (configuration not stated) | 2% | -10% | -7% | ?
CCC(=O)Nc1cc(-c2nn(C)c(=O)c3ccccc23)ccc1OC | -5% | -15% | 2% | 13µM*
N[C@@H](CSCc1ccc(I)cc1)C(=O)O | -3%[11.4 µM] | -13%[11.5 µM] | 8%[11.4 µM] | 6%[7.6 µM]
Cc1cc(-c2nnc(-c3ccccc3)c(-c3ccccc3)n2)c(C)o1 | ? | 10% | 25µM* | -20%
Cc1cc(C)c2cc(CN(Cc3ccc4c(c3)OCO4)Cc3nnnn3Cc3ccco3)c(=O)[nH]c2c1 | 6% | -25% | 10µM* | -7%
COc1cc(C(c2sc3nc(C)nn3c2O)N2CCN(c3ccccc3)CC2)cc(OC)c1OC (configuration not stated) | . | . | -12% | 2µM*
Cc1cc(=O)oc2c(C(=O)/C=C/c3ccccc3)c(O)ccc12 | -5% | . | . | .
Cc1c(CN(C)C)c2c(n1C)C(=O)c1ccc(Br)cc1-2 | -5% | ? | 3% | 3.2µM*
O=C1/C(=C/c2cccs2)SC(=S)N1c1ccccc1 | -4% | . | . | .
O=S(=O)(Nc1ccc2c(c1)OCO2)c1ccc(Br)s1 | -16% | ? | 25µM* | -12%
Cc1nn(-c2ccccc2)c2nc(N)c(C#N)c(-c3ccc(F)cc3)c12 | 6% | -8% | -11% | 2µM*
N#CC1=C(N)N2C(=C(C#N)C13CCCCC3)SC1CCCCC12O (configuration not stated) | -11% | ? | 20µM* | -10%
O=C(c1ccncc1)N1CCC2(CCCN(Cc3ccncc3)C2)CC1 | 3% | 5% | 1% | 5%
CCCCCCNc1cc2n(c(=O)n1)CCc1cc(OC)c(OC)cc1-2 | 12% | ? | -5% | 2µM*
O=C(c1ccccc1)c1nc[nH]c1C(=O)Nc1ccccc1 | -1% | -24% | -16% | 10µM*
COc1ccccc1CNc1nc(-c2cccnc2)nc2ccccc12 | 21% | ? | 25µM* | ?
O=C1C(Cl)=C(N2CCOCC2)C(=O)N1c1cccc(Cl)c1 | 15% | ? | 4µM* | ?
C[C@@H](c1ccccc1)N1C(=O)[C@H]2[C@H]3[C@H](O)[C@H](O)C/C(=N/NC(=O)OCc4ccccc4)[C@@H]3CC[C@@H]2C1=O | . | 11%[11.5 µM] | 3%[11.4 µM] | .
COc1ccc(-c2noc(-c3ccccc3-c3ccccc3)n2)cc1OC | 13% | 2% | -7% | 7.9µM*
O=c1c2ccccc2nc(SCc2cn3ccsc3n2)n1-c1ccc(F)cc1 | 51% | ? | -5% | 4µM*
SMILES | ALOX15B inhib | ERK AVP inh | ALOX15 inhib | CRE-bla Fsk
CCCc1nc2oc3c(NCCN4CCOCC4)ncnc3c2c2c1CCCC2 | 32% | -13% | 6% | 0.79µM*
COC(=O)N1CCC[C@@]2(CCN(c3ccccc3)C2)C1 | 5% | -5% | -5% | -3%
CC1(C)S[C@@H]2[C@H](NC(=O)C3(N)CCCCC3)C(=O)N2[C@@H]1C(=O)O | 0%[11.4 µM] | -10%[11.5 µM] | 6%[11.4 µM] | -7%[7.6 µM]
O=c1c(-c2cc(F)cc(F)c2)nc2cnc(N3CCOCC3)nc2n1C1CC1 | -3% | 18% | ? | 1µM*
Cc1ccc2[nH]c(=O)c(CN(Cc3ccc4c(c3)OCO4)Cc3nnnn3Cc3ccco3)cc2c1 | -2%[2.29 µM] | -18% | ? | -7%
COCCNc1nc(C)nc2c1nc(-c1ccccc1)n2C1CCN(Cc2ccccc2)C1 (configuration not stated) | 36% | -9% | 5% | ?
COc1ccc(NC(=O)c2cnn3c(C(F)(F)F)cc(-c4ccco4)nc23)cc1OC | -13% | -21% | 4%[11.4 µM] | ?
O=c1[nH]cnc2c([N+](=O)[O-])cccc12 | 2% | . | . | .
O=C(OCC(=O)N1CCN(C(=O)c2ccco2)CC1)c1cc(-c2ccco2)nc2ccccc12 | 13µM* | . | . | .
Fc1ccc(-c2nnc3ccc(N4CCc5ccccc5C4)nn23)cc1 | -16% | -19% | 25µM* | ?
Cn1c(CCCOc2ccc(Cl)cc2Cl)nnc1SCC(=O)Nc1nccs1 | 4% | 32µM* | -8% | -7%
N#Cc1c(NC(=O)CCC(=O)O)sc2c1CCCC2 | -12% | . | . | .
CN(C)c1ncc2nc(CCc3ccccc3)c(=O)n(CCc3ccccc3)c2n1 | 2% | 56% | 3% | 4µM*
C=CCNC(=O)c1c(N)n(-c2cccc(S(N)(=O)=O)c2)c2nc3ccccc3nc12 | 5% | 3% | -12% | 10µM*
c1ccc(CN2CCN(c3nc4ccccc4n4cnnc34)CC2)cc1 | 20% | -16% | 6% | 13µM*
CCOc1cc(C2CC(=O)N3CN(C4CCCCC4)CSC3=C2C#N)ccc1O (configuration not stated) | ? | -3% | ? | -11%
COc1ccc(C2C(C(=O)NCc3ccccn3)c3cc(OC)c(OC)cc3C(=O)N2C)cc1 (configuration not stated) | 0% | 39% | -2% | 6%
CC(=O)N1CCC2(CCCN(C(=O)Nc3cccc(F)c3)C2)CC1 | 1% | -1% | 11% | 3%
Nc1c(S(=O)(=O)c2cccc(Cl)c2)c2nc3ccccc3nc2n1/N=C/c1ccc(O)c(O)c1 | ? | -20% | 16µM* | ?
COC(=O)c1ccc(CCc2cc(O)ccc2O)cc1 | 12%[11.4 µM] | 17%[11.5 µM] | 1.6µM* | -16%[7.6 µM]
COc1ccc(C(=O)Nc2cc(-c3nn4c(C)nnc4s3)ccc2C)cc1 | 2% | . | 3% | ?
Cn1c(C(=O)NC2CCCCCC2)cc2c(=O)n(C)c3ccccc3c21 | 1% | 19% | -4% | 2.5µM*
CCOC(=O)C1=C(C)NC(C)=C(C(=O)OC)[C@@H]1c1cccc(Cl)c1Cl | 5%[25.6 µM] | 14%[25.7 µM] | -3%[25.6 µM] | ?
COc1cccc(C(=O)Nc2ccc(C)cc2)c1 | -1% | 1% | 3% | -11%
Cc1c(C(=O)N(C)C2CCCCC2)sc2nc3ccc(N)cc3n12 | 7%[0.0915 µM] | . | . | .
COc1ccc(-c2n[nH]c(C)c2-c2ccc(Cl)cc2)c(O)c1 | -1% | . | . | .
CC(C)n1nc(C(=O)OCC(=O)c2c[nH]c3ccccc23)c2ccccc2c1=O | -5% | . | . | .
COc1ccc(Cn2c3nc4ccccc4nc3c3c(=O)n(Cc4ccco4)cnc32)cc1 | ? | -9% | ? | 13µM*
COc1ncc2nc(-c3ccccc3)c(=O)n(CCC#N)c2n1 | 5% | -21% | 5% | ?
COCCCn1c(=NC(=O)c2ccc3c(c2)OCO3)c(C#N)cc2c(=O)n3cccc(C)c3nc21 | -8% | -7% | -5% | ?
